The values below come from publication PMC7862700, “An all-to-all approach to the identification of sequence-specific readers for epigenetic DNA modifications on cytosine”.

Holding throughout (test): DAPPL (digital affinity profiling via proximity ligation, sequencing); 10 mM Tris-HCl pH 7.5, 50 mM NaCl, 1 mM DTT, 4% glycerol, room temperature, 30 min; GST-TFs on glutathione beads, 16-mer random dsDNA library, 0.1% formaldehyde crosslink after washing; high values mean tight binding
One assay deals with T1, FEV (Homo sapiens, UniProt Q99581 1-238).
T1 sequence: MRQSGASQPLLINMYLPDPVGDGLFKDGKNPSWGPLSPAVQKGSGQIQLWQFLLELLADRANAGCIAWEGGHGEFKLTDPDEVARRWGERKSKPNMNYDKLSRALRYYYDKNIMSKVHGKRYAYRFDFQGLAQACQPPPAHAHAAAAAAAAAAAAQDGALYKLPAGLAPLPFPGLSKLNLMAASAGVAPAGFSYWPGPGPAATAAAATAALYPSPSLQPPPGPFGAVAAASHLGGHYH
To be noted: protein: recombinant; tags: N-terminal GST; dsDNA, one strand shown. In outline:
(§1)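 Binding signal is each hexamer's read frequency for a factor divided by its frequency in the tag-only sample. The factors were GST-fused human transcription factors from yeast, captured on glutathione beads, DNA-barcoded and pooled with that sample. Pools were incubated with 200 nmole of a random double-stranded 16-mer DNA library in Tris/NaCl/DTT/glycerol buffer at room temperature for 30 min, then washed, crosslinked with 0.1% formaldehyde, proximity-ligated with BsaI/T4 ligase (1 h, 37 °C), PCR-amplified and sequenced on an Illumina NextSeq500.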

In a further assay the target is ETV5 (Homo sapiens, UniProt P41161 1-510). The note with it: protein: recombinant; tags: N-terminal GST; dsDNA, one strand shown. The method, boiled down:
as §1

A further assay addresses HSF1 (Homo sapiens, UniProt Q00613 1-529). The note with it: protein: recombinant; tags: N-terminal GST; chain copies: 3; dsDNA, one strand shown. In outline: as §1
A further assay concerns the target T2, SPIC (Homo sapiens, UniProt Q8N5J4 1-248).
T2 sequence: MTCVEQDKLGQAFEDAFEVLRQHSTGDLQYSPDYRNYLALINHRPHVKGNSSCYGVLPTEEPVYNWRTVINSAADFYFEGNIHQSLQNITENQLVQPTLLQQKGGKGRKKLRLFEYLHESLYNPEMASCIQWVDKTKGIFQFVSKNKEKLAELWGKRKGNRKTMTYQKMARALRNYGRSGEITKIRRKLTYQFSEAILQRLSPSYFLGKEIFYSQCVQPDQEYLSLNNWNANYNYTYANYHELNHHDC
The note with it: protein: recombinant; tags: N-terminal GST; dsDNA, one strand shown. In outline:
as §1

For another assay, the target named is ELF4 (Homo sapiens, UniProt Q99607 1-663). The note with it: protein: recombinant; tags: N-terminal GST; dsDNA, one strand shown. In outline:
as §1

The target in a further assay is T3, ELK4 (Homo sapiens, UniProt P28324-2 1-405).
T3 sequence: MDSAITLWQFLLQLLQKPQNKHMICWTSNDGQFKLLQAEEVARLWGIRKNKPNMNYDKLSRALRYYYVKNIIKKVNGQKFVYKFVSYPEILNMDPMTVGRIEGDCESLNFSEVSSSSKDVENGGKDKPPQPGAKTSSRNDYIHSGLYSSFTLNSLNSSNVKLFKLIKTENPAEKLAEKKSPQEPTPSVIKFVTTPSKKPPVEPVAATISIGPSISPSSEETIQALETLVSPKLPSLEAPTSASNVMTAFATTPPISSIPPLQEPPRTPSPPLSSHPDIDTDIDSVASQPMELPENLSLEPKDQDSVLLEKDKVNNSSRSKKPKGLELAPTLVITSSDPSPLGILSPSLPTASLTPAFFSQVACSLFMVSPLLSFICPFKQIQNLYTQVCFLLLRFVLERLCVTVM
To be noted: protein: recombinant; tags: N-terminal GST; dsDNA, one strand shown. The method, boiled down: as §1

A further assay has as its target T4, ETV2 (Homo sapiens, UniProt O00321 1-342).
T4 sequence: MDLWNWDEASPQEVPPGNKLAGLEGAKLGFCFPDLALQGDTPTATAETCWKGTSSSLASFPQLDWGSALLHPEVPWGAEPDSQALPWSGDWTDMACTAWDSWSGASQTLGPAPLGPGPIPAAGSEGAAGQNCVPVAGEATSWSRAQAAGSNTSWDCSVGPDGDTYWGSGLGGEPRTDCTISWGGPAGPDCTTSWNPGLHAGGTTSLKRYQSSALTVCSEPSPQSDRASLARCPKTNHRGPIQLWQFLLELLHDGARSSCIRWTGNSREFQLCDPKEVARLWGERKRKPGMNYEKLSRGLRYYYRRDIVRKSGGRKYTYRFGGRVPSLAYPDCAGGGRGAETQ
The note with it: protein: recombinant; tags: N-terminal GST; dsDNA, one strand shown. The method, boiled down: as §1

For another assay, the target named is T5, ELF3 (Homo sapiens, UniProt P78545 1-371).
T5 sequence: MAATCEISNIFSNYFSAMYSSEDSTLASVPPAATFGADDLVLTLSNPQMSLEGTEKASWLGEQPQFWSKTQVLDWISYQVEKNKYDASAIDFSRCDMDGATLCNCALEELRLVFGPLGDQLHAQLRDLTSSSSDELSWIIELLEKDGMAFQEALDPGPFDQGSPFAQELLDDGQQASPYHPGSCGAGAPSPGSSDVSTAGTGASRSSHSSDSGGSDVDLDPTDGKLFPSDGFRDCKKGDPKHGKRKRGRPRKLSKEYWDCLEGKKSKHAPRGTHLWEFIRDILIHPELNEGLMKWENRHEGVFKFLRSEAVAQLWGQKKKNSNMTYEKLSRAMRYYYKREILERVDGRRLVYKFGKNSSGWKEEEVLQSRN
To be noted: protein: recombinant; tags: N-terminal GST; dsDNA, one strand shown. In outline: as §1

A further assay addresses CRX (Homo sapiens, UniProt O43186 1-299). The note with it: protein: recombinant; tags: N-terminal GST; dsDNA, one strand shown. In outline: as §1
The next assay has as its target ETV1 (Homo sapiens, UniProt P50549 1-477). The note with it: protein: recombinant; tags: N-terminal GST; dsDNA, one strand shown. In outline: as §1
In the next assay the target is T6, ERF (Homo sapiens, UniProt P50548 1-548).
T6 sequence: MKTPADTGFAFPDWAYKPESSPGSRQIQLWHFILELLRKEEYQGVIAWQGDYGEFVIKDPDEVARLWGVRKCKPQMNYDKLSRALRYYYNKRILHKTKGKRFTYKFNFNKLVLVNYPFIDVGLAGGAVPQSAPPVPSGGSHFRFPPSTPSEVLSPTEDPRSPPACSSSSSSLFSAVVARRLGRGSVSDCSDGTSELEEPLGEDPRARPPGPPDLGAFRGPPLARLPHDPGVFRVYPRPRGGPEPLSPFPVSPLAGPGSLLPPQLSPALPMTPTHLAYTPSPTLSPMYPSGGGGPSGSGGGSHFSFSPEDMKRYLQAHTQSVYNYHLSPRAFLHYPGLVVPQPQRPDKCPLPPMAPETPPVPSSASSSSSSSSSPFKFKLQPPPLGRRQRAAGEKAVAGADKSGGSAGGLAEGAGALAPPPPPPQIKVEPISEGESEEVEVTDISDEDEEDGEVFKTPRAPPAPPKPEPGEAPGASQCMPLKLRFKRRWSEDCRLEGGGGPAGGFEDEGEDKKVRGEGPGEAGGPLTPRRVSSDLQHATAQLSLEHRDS
The note with it: protein: recombinant; tags: N-terminal GST; dsDNA, one strand shown. In outline:
as §1

Another assay concerns the target T7, ETV3L (Homo sapiens, UniProt Q6ZN32 1-361).
T7 sequence: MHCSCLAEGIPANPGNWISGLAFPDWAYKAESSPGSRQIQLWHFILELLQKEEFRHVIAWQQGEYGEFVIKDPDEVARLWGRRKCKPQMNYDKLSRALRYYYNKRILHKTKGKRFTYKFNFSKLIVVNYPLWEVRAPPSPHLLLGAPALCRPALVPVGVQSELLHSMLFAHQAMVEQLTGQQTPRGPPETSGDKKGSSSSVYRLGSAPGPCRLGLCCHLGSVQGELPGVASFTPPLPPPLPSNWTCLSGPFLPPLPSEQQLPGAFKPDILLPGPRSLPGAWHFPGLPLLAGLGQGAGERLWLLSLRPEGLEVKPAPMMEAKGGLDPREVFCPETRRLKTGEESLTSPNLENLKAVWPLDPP
To be noted: protein: recombinant; tags: N-terminal GST; dsDNA, one strand shown. The method, boiled down: as §1

For another assay, the target named is T8, ETS2 (Homo sapiens, UniProt P15036 1-469).
T8 sequence: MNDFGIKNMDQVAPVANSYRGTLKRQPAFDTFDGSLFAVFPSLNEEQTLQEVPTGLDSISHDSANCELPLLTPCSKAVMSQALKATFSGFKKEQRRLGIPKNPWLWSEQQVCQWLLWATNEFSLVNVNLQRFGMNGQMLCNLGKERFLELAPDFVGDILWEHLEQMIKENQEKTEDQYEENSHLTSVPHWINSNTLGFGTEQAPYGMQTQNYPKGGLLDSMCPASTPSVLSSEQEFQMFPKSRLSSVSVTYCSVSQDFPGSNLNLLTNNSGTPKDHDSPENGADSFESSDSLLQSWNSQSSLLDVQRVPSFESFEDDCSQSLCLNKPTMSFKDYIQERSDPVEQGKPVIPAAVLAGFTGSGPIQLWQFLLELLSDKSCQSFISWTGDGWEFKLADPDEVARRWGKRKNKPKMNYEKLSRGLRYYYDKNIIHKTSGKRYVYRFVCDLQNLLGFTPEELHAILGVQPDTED
The note with it: protein: recombinant; tags: N-terminal GST; dsDNA, one strand shown. In outline: as §1

The next assay has as its target T9, SPDEF (Homo sapiens, UniProt O95238 1-335).
T9 sequence: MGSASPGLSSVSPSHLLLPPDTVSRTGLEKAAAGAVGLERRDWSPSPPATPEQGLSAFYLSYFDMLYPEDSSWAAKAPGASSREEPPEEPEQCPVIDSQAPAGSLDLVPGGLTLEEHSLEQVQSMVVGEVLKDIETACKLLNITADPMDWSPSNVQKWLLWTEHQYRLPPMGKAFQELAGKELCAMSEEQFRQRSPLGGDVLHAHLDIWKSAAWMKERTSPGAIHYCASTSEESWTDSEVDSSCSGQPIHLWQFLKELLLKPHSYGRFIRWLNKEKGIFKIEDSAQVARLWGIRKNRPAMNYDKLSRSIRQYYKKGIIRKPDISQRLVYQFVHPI
The note with it: protein: recombinant; tags: N-terminal GST; dsDNA, one strand shown. The method, boiled down: as §1

In a further assay the target is T10, ETV7 (Homo sapiens, UniProt Q9Y603 1-341).
T10 sequence: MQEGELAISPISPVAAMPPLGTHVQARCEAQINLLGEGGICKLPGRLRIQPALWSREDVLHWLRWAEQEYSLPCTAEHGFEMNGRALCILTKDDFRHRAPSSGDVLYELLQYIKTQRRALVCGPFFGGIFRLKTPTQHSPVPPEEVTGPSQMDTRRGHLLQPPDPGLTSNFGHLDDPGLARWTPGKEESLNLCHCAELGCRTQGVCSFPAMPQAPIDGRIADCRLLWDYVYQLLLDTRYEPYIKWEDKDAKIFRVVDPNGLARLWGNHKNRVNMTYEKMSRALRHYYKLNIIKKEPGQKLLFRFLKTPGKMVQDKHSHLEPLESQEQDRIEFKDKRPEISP
To be noted: protein: recombinant; tags: N-terminal GST; dsDNA, one strand shown. In outline:
as §1

In a further assay the target is T11, ELF5 (Homo sapiens, UniProt Q9UKW6-2 1-255).
T11 sequence: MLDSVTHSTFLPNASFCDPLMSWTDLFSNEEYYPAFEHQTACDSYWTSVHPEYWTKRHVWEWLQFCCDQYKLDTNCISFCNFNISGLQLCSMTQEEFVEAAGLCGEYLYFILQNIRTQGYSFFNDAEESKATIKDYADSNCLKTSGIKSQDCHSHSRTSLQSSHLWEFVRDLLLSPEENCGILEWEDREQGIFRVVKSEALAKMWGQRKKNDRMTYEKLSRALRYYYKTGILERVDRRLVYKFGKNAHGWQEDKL
To be noted: protein: recombinant; tags: N-terminal GST; dsDNA, one strand shown. In outline: as §1

The target of the next assay is T12, ETV3 (Homo sapiens, UniProt P41162-2 1-143).
T12 sequence: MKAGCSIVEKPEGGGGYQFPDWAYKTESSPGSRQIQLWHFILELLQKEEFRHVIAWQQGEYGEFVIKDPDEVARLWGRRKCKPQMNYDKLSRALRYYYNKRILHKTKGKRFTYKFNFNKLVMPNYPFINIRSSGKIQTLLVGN
The note with it: protein: recombinant; tags: N-terminal GST; dsDNA, one strand shown. In outline: as §1

For the next assay, the target named is ETV6 (Homo sapiens, UniProt P41212 1-452). To be noted: protein: recombinant; tags: N-terminal GST; dsDNA, one strand shown. In outline:
as §1

Chain of CRX (O43186 whole entry): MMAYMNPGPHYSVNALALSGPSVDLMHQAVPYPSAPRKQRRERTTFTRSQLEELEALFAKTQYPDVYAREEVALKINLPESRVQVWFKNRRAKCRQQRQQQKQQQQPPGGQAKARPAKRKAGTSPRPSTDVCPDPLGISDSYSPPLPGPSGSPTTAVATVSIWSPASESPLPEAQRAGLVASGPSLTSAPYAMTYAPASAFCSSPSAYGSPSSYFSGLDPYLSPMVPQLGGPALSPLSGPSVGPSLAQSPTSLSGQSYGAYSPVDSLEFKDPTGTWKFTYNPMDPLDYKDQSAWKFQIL
Chain of ETV1 (P50549 whole entry): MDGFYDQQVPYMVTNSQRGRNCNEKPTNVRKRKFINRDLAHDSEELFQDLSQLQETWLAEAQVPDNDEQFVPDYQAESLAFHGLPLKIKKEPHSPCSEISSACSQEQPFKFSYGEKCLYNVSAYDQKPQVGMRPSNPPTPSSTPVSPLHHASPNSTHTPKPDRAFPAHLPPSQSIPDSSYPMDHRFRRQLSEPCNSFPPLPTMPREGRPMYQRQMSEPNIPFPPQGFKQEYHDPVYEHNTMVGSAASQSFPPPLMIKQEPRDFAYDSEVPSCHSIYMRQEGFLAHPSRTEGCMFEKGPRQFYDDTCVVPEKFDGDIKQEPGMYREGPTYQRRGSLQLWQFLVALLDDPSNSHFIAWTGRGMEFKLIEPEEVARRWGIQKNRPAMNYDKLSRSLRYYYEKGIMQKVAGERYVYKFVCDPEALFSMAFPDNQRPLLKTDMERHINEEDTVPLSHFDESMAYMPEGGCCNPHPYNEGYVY
Chain of HSF1 (Q00613 whole entry): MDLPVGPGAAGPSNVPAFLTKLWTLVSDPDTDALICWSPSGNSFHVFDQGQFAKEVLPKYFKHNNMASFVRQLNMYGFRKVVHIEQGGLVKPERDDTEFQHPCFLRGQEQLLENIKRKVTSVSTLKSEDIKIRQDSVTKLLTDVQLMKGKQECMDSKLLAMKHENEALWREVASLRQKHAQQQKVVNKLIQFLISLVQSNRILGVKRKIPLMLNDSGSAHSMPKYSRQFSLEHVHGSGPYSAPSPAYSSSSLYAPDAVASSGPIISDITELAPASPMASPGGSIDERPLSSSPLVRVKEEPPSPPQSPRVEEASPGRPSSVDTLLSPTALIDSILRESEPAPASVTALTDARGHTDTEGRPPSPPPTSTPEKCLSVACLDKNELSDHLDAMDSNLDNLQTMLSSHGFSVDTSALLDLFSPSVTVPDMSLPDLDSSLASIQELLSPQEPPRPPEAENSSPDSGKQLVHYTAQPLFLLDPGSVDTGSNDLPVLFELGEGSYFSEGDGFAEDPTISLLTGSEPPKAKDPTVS
Chain of ELF4 (Q99607 whole entry): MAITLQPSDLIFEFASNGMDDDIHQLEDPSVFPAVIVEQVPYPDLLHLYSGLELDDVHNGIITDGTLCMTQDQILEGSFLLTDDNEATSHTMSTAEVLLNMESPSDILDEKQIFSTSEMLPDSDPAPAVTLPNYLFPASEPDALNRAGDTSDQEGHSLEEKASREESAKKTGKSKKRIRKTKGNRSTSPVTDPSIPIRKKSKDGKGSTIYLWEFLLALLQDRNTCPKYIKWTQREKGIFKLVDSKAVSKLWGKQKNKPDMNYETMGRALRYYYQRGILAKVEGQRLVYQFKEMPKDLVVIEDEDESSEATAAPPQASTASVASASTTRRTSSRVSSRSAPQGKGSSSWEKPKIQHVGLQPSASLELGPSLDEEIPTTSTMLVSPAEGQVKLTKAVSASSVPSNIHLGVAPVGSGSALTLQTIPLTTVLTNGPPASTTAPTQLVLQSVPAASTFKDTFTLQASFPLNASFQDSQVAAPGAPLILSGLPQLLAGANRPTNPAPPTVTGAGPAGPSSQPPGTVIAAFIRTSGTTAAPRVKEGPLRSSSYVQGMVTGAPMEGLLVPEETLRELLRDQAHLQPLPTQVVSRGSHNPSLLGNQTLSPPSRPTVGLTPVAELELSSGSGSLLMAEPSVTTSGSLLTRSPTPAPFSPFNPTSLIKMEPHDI
Chain of ETV5 (P41161 whole entry): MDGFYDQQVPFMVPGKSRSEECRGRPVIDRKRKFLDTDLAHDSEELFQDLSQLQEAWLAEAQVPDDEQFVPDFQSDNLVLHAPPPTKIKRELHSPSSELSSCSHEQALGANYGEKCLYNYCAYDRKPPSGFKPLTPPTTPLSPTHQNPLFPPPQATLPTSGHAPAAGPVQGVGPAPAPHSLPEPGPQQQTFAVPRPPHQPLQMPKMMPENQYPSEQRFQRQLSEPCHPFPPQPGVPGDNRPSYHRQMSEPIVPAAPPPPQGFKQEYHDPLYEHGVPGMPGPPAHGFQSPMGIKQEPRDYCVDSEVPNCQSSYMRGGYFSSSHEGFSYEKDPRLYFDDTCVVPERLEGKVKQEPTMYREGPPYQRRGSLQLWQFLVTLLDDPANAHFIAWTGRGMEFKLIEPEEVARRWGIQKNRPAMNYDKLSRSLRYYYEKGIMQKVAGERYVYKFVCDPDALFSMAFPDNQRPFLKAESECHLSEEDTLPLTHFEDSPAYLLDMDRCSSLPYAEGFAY
Chain of ETV6 (P41212 whole entry): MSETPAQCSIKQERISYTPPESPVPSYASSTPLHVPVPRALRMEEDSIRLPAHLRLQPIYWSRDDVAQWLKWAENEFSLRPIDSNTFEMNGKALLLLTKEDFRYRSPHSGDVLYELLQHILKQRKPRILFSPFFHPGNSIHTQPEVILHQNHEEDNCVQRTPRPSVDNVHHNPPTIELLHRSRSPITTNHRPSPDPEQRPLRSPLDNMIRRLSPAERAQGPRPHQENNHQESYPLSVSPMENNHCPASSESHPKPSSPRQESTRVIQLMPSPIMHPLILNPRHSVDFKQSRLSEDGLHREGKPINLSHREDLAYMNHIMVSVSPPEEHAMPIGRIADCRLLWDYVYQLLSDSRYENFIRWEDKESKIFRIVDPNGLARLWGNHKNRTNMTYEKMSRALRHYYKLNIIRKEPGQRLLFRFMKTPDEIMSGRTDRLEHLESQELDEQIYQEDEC

Turning to CTTAAT, the binding signal is 1.23 fold enrichment (6-mer frequency, TF over GST control) with FEV; 1.27 fold enrichment (6-mer frequency, TF over GST control) with ETV5; 2.31 fold enrichment (6-mer frequency, TF over GST control) in the assay with HSF1; 1.32 fold enrichment (6-mer frequency, TF over GST control) in the assay with SPIC; 1.33 fold enrichment (6-mer frequency, TF over GST control) in the assay with ELF4; 1.22 fold enrichment (6-mer frequency, TF over GST control) with ELK4. The binding signal with ETV2 was 1.25 fold enrichment (6-mer frequency, TF over GST control); with ELF3, 1.35 fold enrichment (6-mer frequency, TF over GST control); in the assay with CRX, 3.69 fold enrichment (6-mer frequency, TF over GST control); in the assay with ETV1 it was 1.29 fold enrichment (6-mer frequency, TF over GST control); with ERF, 1.27 fold enrichment (6-mer frequency, TF over GST control); in the assay with ETV3L, 1.4 fold enrichment (6-mer frequency, TF over GST control). The binding signal with ETS2 was 1.37 fold enrichment (6-mer frequency, TF over GST control); with SPDEF, 1.25 fold enrichment (6-mer frequency, TF over GST control); in the assay with ETV7, 1.33 fold enrichment (6-mer frequency, TF over GST control); with ELF5, 1.25 fold enrichment (6-mer frequency, TF over GST control); with ETV3, 1.27 fold enrichment (6-mer frequency, TF over GST control); with ETV6, 1.25 fold enrichment (6-mer frequency, TF over GST control).
